# Reference: PubChem BioAssay (NCATS)
# “And” between values parts separate entries of the source, which are not always exact repeats. Equal values may be shown once. Inconclusive results are not listed. Entries that show only a call come without a potency. The source made the active and inactive calls. Unless noted, calls come from the whole dose curve.
# Legend:
# [1] = target: Estrogen receptor (Homo sapiens) (UniProt P03372); assay: qHTS assay for small molecule antagonists of estrogen receptor alpha signaling (AID 588513; active = well fitted curve in the direction sought with a large enough effect in the signal ratio, with a control signal flat, not every such curve was filed as active; the % refers to the signal ratio)
# Procedure, shortened: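 Fluorescence from CCF4 substrate after 2 h at room temperature gave reporter activity; cells had been exposed to compound and 0.5nM 17-beta-estradiol for 18 h at 37 C. Hill-equation fitting yielded IC50 and maximal response.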
# [2] = target: Glucocorticoid receptor (Homo sapiens) (UniProt P04150); assay: qHTS assay for small molecule antagonists of glucocorticoid receptor signaling (AID 588533; active = well fitted inhibition curve with a large enough effect in the signal ratio, with a control signal flat, not every such curve was filed as active; the % refers to the signal ratio)
# Procedure, shortened: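 Antagonist-mode qHTS: compound titrations added to GRE-bla HeLa cells, then dexamethasone 2 nM final; 18 h, 37 C. CCF4 FRET fluorescence normalized to dexamethasone and DMSO; IC50 from Hill fit.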
# [3] = target: Peroxisome proliferator-activated receptor delta (Homo sapiens) (UniProt Q03181); assay: qHTS assay for small molecule agonists of peroxisome proliferator-activated receptor delta signaling (AID 588534)
# Procedure, shortened: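 Titration series tested in agonist mode on beta-lactamase reporter cells; 18 hrs at 37 C after a 5 hr pre-incubation. Readout: CCF4 fluorescence, 2 hrs RT. Hill equation gives EC50 and maximal response.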
# [4] = target: Peroxisome proliferator-activated receptor gamma (Homo sapiens) (UniProt P37231); assay: qHTS assay for small molecule agonists of peroxisome proliferator-activated receptor gamma signaling (AID 588536; active = well fitted curve in the direction sought with a large enough effect in the signal ratio, with a control signal flat, not every such curve was filed as active; the % refers to the signal ratio)
# Procedure, shortened: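 Cells were plated and held 6–6.5 h at 37 C, then compounds were added as a titration series. After a further 16 h, CCF4 dye was loaded for 2 h at room temperature and emission at 460/530 nm recorded.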
# [5] = target: Vitamin D3 receptor (Homo sapiens) (UniProt P11473); assay: qHTS assay for small molecule antagonists of vitamin D receptor signaling (AID 588541);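 note: receptor activated by calcitriol during compound treatment; series mostly up to about 77 µM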
# Procedure, shortened: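 VDR-UAS-bla HEK293T cells in 2% charcoal-stripped FBS were stimulated with 1-alpha,25-dihydroxyvitamin D3 (3 nM final) plus compound for 16 h at 37 C. The beta-lactamase CCF4 readout was normalized to 50 nM agonist and DMSO, and Hill fits gave IC50.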
# [6] = qHTS assay for small molecule agonists of retinoid X receptor alpha signaling (AID 588544); conditions: HEK293T RXRa-UAS-bla, beta-lactamase reporter, 18 h; 530 nm emission
# [7] = target: Retinoic acid receptor RXR-alpha (Homo sapiens) (UniProt P19793); assay: as above
# [8] = target: Thyroid hormone receptor beta (Homo sapiens) (UniProt P10828); assay: qHTS assay for small molecule agonists of thyroid hormone receptor beta signaling (AID 588545)
# Procedure, shortened: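 Beta-lactamase reporter activity under TR response element control is measured in HEK 293 cells after 18 hrs compound exposure. Signal is ratiometric CCF4 fluorescence, 460/530 nm.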
# [9] = qHTS assay for small molecule antagonists of retinoid X receptor alpha signaling (AID 588546; active = well fitted inhibition curve with a large enough effect in the signal ratio, with a control signal flat, not every such curve was filed as active; the % refers to the signal ratio;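 note: cells stimulated with 9-cis-retinoic acid as agonist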); conditions: HEK293T RXRa-UAS-bla, beta-lactamase ratio, antagonist mode; measured here: W530 green channel, cytotoxicity proxy
# Procedure, shortened: (§1)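 Beta-lactamase reporter inhibition, read as CCF4 fluorescence ratio (ex 405, em 460/530 nm) after 2 h at RT. HEK293T UAS-bla cells, 2500/well, were stimulated with 9-cis-RA at 500 or 100 nM final alongside test compound for 18 h at 37 C.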
# [10] = target: Retinoic acid receptor RXR-alpha (Homo sapiens) (UniProt P19793); assay: as above; conditions: HEK293T RXRa-UAS-bla, beta-lactamase ratio, antagonist mode
# Procedure, shortened: as §1
# [11] = qHTS assay for small molecule activators of the p53 signaling pathway (AID 651743; active = well fitted activation curve with a large enough effect in the signal ratio, not every such curve was filed as active; the % refers to the signal ratio; note: series mostly up to about 92 µM); conditions: HCT-116 p53RE-bla, beta-lactamase FRET ratio, 16 h; activation: stronger effect = higher value
# Procedure, shortened: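 Reporter: beta-lactamase driven by p53 response elements, stably integrated in HCT-116 cells. Cells seeded at 4,000/well, 5 h preincubation, compound (DMSO) 16 h at 37 C; B/G FRET substrate 2 h RT; fluorescence intensity read.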
# [12] = target: Peroxisome proliferator-activated receptor alpha (Homo sapiens) (UniProt Q07869); assay: qHTS assay for small molecule agonists of the peroxisome proliferator-activated receptor alpha (PPARalpha) signaling pathway (AID 651778; active = well fitted curve in the direction sought with a large enough effect; an effect the other way counts as inactive or inconclusive); conditions: PathHunter PPARalpha complementation, chemiluminescence, 6 h; max response: stronger effect = higher value
# Procedure, shortened: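 Enzyme-fragment complementation assay in which ligand-bound PPARalpha translocates and forms an active enzyme that generates chemiluminescence. Cells were plated overnight, exposed to compound for 6 hr at 37 C, and then given detection reagent for 60 min at room temperature.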
# [13] = qHTS assay for small molecule agonists of the antioxidant response element (ARE) signaling pathway measured by Nrf2-dependant transcriptional activity (AID 720636; active = well fitted curve in the direction sought with a large enough effect in the repeat runs; an effect the other way counts as inactive or inconclusive)
# Procedure, shortened: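 ARE-luc HepG2 cells carrying an Nrf2-responsive luciferase reporter were plated in medium with 1% dialyzed FBS, left 6 hr at 37 C to attach, then exposed to compound for 16 hr. Luciferase luminescence was read after ONE-Glo addition.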
# [14] = qHTS assay for small molecule agonists of the antioxidant response element (ARE) signaling pathway measured by Nrf2-dependant transcriptional activity - cell viability counter screen (AID 720653; active = well fitted curve in the direction sought with a large enough effect in the repeat runs; an effect the other way counts as inactive or inconclusive); conditions: ARE-bla HepG2 viability, CellTiter-Glo ATP luminescence, 16 h; max response: stronger effect = lower value
# Procedure, shortened: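 ARE-bla HepG2 cells treated with compounds for 16 h at 37C; this counter screen measures viability as intracellular ATP by CellTiter-Glo luminescence after 30 min at room temperature.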
# [15] = qHTS assay for cell viability of HEK293 cells (AID 743288; active = well fitted curve in the direction sought with a large enough effect; an effect the other way counts as inactive or inconclusive; note: nearly all actives have a fitted effect of over 50% in size); conditions: ATP luminescence (CellTiter-Glo), 18 h; max response: stronger effect = lower value
# Procedure, shortened: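 Viable-cell counts were inferred from luciferase-based ATP content in HEK293 cells seeded at 2,000/well, pre-incubated ≥5 h, then dosed with DMSO-solubilised compounds for 18 h at 37 C.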
# [16] = qHTS assay for cell viability of the p53RE-bla HCT-116 cell line (AID 743292; active = well fitted curve in the direction sought with a large enough effect; an effect the other way counts as inactive or inconclusive; note: nearly all actives have a fitted effect of over 55% in size)
# Procedure, shortened: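 CellSensor p53RE-bla HCT-116 cells, 4,000/well, preincubated 5 h at 37 C, then exposed to compounds in DMSO for 16 h at 37 C. Viability read as CellTiter-Glo luminescence (intracellular ATP) after 30 min at room temperature.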
# [17] = target: Nuclear receptor subfamily 1 group I member 2 (Rattus norvegicus) (UniProt Q9R1A7); assay: qHTS assay for small molecule activators of the rat pregnane X receptor (rPXR) signaling pathway (AID 651751; call rule not given here); conditions: rPXR reporter cells, luciferase (One-Glo), 24 h
# [18] = target: Estrogen receptor (Homo sapiens) (UniProt P03372); assay: qHTS assay for small molecule agonists of estrogen receptor alpha signaling (AID 588514); note: nearly all actives have a fitted effect of over 70% in size
# Procedure, shortened: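 Read-out: CCF4 fluorescence from a beta-lactamase reporter in ER-alpha-UAS-bla HEK 293 cells after 18 hrs of compound exposure at 37 C. Normalized to 20 nM 17-beta-estradiol (100%) and DMSO (0%).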
# [19] = target: Peroxisome proliferator-activated receptor gamma (Homo sapiens) (UniProt P37231); assay: qHTS assay for small molecule antagonists of peroxisome proliferator-activated receptor gamma signaling (AID 588537; active = well fitted inhibition curve with a large enough effect in the signal ratio, with a control signal flat, not every such curve was filed as active; the % refers to the signal ratio;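 note: reporter cells co-stimulated with 50 nM rosiglitazone agonist during compound treatment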)
# Procedure, shortened: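 Read-out: CCF4 fluorescence (ex 405, em 460/530 nm) after 2 h at RT. Cells were HEK293 carrying a UAS-bla reporter and treated 16 h at 37 C with compound plus rosiglitazone (50 nM final). Normalized to rosiglitazone and DMSO.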
# [20] = qHTS assay for environmental chemicals that activate the Aryl hydrocarbon Receptor (AhR) signaling pathway (AID 651777; active = well fitted curve in the direction sought with a large enough effect; an effect the other way counts as inactive or inconclusive; note: nearly all actives have a fitted effect of over 15% in size); conditions: 1A2-DRE human hepatoma cells, luciferase, 24 h; activation: stronger effect = higher value
# Procedure, shortened: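 Human hepatoma 1A2-DRE cells, stably carrying a dioxin response element and CYP1A2 promoter driving luciferase, were exposed to compounds for 24 hr at 37 C and 5% CO2. Luciferase signal was then read after 30 min One-Glo at room temperature.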
# Chain of Peroxisome proliferator-activated receptor gamma (Homo sapiens) (P37231 whole entry, looked up): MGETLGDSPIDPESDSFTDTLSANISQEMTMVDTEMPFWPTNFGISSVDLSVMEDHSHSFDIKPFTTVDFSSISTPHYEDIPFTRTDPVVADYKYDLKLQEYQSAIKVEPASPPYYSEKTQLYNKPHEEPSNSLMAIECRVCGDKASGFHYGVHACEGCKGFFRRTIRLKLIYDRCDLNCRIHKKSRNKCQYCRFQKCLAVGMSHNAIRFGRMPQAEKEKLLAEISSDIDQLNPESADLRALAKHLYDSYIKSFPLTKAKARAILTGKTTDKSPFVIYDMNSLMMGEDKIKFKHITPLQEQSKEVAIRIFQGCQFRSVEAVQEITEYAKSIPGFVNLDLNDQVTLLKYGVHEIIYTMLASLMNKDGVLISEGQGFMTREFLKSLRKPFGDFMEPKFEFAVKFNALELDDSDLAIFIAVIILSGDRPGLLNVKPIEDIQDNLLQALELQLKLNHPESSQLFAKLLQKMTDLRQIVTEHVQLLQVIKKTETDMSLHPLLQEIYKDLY
# Chain of Retinoic acid receptor RXR-alpha (Homo sapiens) (P19793 whole entry, looked up): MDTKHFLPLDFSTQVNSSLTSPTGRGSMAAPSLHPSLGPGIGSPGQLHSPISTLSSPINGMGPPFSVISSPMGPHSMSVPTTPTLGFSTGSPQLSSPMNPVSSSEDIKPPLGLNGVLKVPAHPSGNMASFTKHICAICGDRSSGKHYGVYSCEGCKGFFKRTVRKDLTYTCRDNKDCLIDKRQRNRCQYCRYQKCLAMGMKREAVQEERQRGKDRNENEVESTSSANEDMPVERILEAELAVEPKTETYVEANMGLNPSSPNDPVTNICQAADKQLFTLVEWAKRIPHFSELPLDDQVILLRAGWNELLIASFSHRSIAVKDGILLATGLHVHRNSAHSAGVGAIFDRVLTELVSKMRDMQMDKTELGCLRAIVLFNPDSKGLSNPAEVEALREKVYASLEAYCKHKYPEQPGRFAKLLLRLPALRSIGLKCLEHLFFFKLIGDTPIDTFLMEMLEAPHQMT
# Chain of Peroxisome proliferator-activated receptor alpha (Homo sapiens) (Q07869 whole entry, looked up, the tested form may be a part): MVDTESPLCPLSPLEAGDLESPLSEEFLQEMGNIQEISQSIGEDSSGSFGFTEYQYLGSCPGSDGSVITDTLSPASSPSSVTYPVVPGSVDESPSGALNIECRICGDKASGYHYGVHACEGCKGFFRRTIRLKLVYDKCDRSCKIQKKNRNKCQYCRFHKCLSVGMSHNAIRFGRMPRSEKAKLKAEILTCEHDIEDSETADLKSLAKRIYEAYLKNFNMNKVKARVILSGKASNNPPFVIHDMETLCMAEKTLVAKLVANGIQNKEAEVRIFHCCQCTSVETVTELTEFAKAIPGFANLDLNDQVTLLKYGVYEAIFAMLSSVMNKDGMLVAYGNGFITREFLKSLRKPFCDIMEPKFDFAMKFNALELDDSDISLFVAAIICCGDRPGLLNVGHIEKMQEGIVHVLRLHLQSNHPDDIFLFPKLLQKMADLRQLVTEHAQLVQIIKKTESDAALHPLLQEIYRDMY
# Chain of Thyroid hormone receptor beta (Homo sapiens) (P10828 whole entry, looked up): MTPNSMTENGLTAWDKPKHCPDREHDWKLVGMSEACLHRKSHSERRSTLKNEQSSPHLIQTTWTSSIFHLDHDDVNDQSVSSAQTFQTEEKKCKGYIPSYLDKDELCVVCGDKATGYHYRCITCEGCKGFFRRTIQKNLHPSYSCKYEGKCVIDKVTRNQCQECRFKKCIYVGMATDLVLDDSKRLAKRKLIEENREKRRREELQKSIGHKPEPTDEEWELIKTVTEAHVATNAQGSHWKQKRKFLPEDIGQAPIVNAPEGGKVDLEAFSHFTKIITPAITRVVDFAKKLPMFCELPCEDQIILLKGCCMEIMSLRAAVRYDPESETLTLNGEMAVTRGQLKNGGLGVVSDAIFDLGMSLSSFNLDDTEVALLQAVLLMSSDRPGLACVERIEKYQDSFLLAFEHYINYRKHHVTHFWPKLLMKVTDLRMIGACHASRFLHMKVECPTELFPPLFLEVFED
# Chain of Peroxisome proliferator-activated receptor delta (Homo sapiens) (Q03181 whole entry, looked up): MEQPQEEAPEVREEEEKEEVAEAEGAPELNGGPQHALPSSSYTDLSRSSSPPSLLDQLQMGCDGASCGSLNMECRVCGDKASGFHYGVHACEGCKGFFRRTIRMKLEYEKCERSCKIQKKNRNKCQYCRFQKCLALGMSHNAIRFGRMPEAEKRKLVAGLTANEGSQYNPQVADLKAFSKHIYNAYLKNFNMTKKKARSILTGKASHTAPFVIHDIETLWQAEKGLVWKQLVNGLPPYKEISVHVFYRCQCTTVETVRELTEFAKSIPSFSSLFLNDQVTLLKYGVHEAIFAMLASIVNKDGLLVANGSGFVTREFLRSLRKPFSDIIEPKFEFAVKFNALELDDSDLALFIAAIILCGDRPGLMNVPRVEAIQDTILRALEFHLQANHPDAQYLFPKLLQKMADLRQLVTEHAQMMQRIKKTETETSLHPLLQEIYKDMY
# Chain of Estrogen receptor (Homo sapiens) (P03372 whole entry, looked up): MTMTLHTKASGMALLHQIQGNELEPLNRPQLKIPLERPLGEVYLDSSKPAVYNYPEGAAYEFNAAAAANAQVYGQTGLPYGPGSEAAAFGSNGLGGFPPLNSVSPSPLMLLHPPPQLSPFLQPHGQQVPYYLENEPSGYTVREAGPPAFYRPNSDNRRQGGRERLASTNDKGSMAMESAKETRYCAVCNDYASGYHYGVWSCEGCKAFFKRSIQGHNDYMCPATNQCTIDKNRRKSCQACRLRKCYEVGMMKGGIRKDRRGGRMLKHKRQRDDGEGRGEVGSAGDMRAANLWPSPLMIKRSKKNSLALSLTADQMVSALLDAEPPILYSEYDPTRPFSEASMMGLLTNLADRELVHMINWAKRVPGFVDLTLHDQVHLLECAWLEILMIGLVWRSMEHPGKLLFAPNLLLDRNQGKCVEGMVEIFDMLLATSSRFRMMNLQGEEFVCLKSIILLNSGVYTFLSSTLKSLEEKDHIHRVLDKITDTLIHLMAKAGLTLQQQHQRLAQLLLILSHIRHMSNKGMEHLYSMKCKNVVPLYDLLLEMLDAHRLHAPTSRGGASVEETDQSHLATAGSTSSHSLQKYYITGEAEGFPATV
# Chain of Vitamin D3 receptor (Homo sapiens) (P11473 whole entry, looked up): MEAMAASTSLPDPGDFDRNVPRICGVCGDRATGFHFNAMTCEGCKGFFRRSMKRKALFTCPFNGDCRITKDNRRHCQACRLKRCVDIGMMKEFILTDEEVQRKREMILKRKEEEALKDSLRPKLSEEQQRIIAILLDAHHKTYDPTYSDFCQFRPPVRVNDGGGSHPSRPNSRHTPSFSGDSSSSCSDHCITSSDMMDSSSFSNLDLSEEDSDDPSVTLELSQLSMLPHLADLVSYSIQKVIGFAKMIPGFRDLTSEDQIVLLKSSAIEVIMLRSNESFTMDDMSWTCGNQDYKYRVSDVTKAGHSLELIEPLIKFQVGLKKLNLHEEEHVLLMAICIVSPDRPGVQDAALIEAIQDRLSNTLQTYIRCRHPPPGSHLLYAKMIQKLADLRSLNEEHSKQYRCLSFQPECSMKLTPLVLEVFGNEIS
# Chain of Nuclear receptor subfamily 1 group I member 2 (Rattus norvegicus) (Q9R1A7 whole entry, looked up): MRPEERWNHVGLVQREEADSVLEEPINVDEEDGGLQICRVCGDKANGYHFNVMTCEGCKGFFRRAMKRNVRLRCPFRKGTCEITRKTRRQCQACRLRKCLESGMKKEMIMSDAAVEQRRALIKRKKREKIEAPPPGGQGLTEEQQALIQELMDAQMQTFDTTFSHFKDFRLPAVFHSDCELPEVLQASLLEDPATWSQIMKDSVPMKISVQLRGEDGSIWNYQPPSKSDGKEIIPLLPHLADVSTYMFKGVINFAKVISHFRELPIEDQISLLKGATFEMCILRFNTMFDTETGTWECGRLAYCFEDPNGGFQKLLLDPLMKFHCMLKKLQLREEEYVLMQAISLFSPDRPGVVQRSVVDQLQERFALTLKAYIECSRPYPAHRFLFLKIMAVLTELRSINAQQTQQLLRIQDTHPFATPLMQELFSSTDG
# Chain of Glucocorticoid receptor (Homo sapiens) (P04150 whole entry, looked up): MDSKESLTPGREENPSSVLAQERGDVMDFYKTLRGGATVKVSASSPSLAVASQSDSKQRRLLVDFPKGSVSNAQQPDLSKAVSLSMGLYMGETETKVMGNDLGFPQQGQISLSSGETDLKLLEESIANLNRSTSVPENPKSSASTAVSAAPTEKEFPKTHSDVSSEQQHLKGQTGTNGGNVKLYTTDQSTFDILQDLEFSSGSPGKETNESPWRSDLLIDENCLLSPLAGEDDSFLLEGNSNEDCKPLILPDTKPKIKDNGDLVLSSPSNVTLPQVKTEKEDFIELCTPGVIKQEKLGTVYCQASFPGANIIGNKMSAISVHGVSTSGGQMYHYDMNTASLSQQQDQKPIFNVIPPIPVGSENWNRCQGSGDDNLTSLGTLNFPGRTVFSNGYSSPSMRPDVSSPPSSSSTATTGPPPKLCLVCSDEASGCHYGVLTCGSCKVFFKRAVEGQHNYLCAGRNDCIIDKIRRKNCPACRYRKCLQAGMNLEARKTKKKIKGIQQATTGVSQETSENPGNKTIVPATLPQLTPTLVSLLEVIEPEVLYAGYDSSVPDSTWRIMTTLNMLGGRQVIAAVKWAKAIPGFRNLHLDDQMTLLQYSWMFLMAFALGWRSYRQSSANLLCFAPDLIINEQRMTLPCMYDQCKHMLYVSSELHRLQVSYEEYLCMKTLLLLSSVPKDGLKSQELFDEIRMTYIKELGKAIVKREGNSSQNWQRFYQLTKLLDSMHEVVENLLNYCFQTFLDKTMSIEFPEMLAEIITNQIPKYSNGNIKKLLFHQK
SMILES,Potency [1],Potency [2],outcome [3],Potency [4],Potency [5],max response [6],Potency [7],Potency [8],max response [9],max response [10],activation [11],max response [12],Potency [13],max response [14],max response [15],Potency [16],max response [17],Potency [18],Potency [19],activation [20]
Nc1ccc([N+](=O)[O-])cc1Cl,inactive,inactive,inactive,inactive,inactive,-7.96%,inactive,inactive,-11.1%,-1.45% (inactive),-0.946% (inactive),-5.45% (inactive),inactive,3.06% (inactive),-1.89% (inactive),inactive,2.06% (inactive),,,
Clc1ccccc1-c1nnc(-c2ccccc2Cl)nn1,inactive,,inactive,inactive,inactive,,inactive,inactive,-19.7%,-5.51% (inactive),,-0.0144% (inactive),,-3% (inactive),-8.84% (inactive),inactive,,inactive,inactive,
C=C(C)CN(CC)c1c([N+](=O)[O-])cc(C(F)(F)F)cc1[N+](=O)[O-],inactive,,inactive,inactive,inactive,3.32%,inactive,inactive,-6.07%,1.05% (inactive),0.904% (inactive),0.658% (inactive),inactive,5.45% (inactive),-3.14% (inactive),inactive,,inactive,inactive,1.28% (inactive)
Cn1cc(-c2ccccc2)c(=O)c(-c2cccc(C(F)(F)F)c2)c1,inactive,inactive,,inactive,,,,inactive,0.227%,-21.3% (inactive),-5.34% (inactive),1.29% (inactive),inactive,-0.838% (inactive),,inactive,0.923% (inactive),inactive,inactive,0.553% (inactive)
CS(=O)(=O)c1cc(C(F)(F)F)ccc1C(=O)c1cnoc1C1CC1,inactive,,inactive,,inactive,,,inactive,-9.9%,-4.05% (inactive),-1.28% (inactive),-3.75% (inactive),inactive,-9.62% (inactive),-14.1% (inactive),inactive,-4.39% (inactive),inactive,inactive,-0.804% (inactive)
CCNc1nc(NCC)nc(SC)n1,inactive,inactive,,inactive,inactive,-4.09%,inactive,inactive,-14%,-3.26% (inactive),-3.86% (inactive),0.186% (inactive),inactive,8.18% (inactive),-5.22% (inactive),inactive,1.83% (inactive),inactive,,
COC(=O)NS(=O)(=O)c1ccc(N)cc1,inactive,inactive,inactive,inactive,inactive,-13.8% and -12.5%,inactive,inactive,6.39% and -8.17%,-10.8% (inactive) and -3.57% (inactive),,0.635% (inactive) and -1.36% (inactive),inactive,9.3% (inactive) and -4.17% (inactive),0.196% (inactive) and -9.27% (inactive),inactive,2.14% (inactive) and -3.25% (inactive),inactive,inactive,-0.0088% (inactive) and 0.402% (inactive)
OC(Cn1cncn1)(c1ccc(F)cc1)c1ccccc1F (centres undefined),inactive,,inactive,inactive,inactive,-7.56%,inactive,inactive,-19.4%,-2.11% (inactive),0.874% (inactive),-2.15% (inactive),inactive,,,inactive,,inactive,inactive,-1.4% (inactive)
COc1cc(Cl)c(OC)cc1Cl,inactive,inactive,,inactive,inactive,-12.5%,inactive,inactive,,,-1% (inactive),-0.244% (inactive),inactive,-1.62% (inactive),-14.2% (inactive),inactive,1.36% (inactive),inactive,inactive,-2.48% (inactive)
C/C=C(\C)C(=O)O[C@H]1C[C@@H](OC(C)=O)[C@@]2(C(=O)OC)CO[C@H]3[C@@H](O)[C@@](C)([C@]45O[C@@]4(C)[C@H]4C[C@@H]5O[C@@H]5OC=C[C@@]54O)[C@H]4[C@]1(CO[C@]4(O)C(=O)OC)[C@@H]32,inactive,,inactive,inactive,inactive,-0.369%,inactive,inactive,-5.84%,9.93% (inactive),6.01% (inactive),-3.71% (inactive),inactive,-22.9% (inactive),-0.199% (inactive),inactive,,,inactive,-0.999% (inactive)
CCCCC(CC)CO[N+](=O)[O-] (centres undefined),inactive,inactive,inactive,inactive,inactive,-0.882%,inactive,inactive,-8.14%,3.31% (inactive),,-0.348% (inactive),inactive,,3.43% (inactive),inactive,1.62% (inactive),inactive,inactive,2.43% (inactive)
